Most compounds without a hit are left out; they make up all but 2.8% or so of the library.
GAA850 FXN act: activators of GAA850 frataxin (FXN) promoter; AID 540364; HEK293 lucGAA850 FXN promoter luciferase reporter, 24 h; percent of 10 µM SAHA response; actives 0.56% (n = 360,000); activation, % at 6 µM;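 active means activation above the average of all compounds screened plus 3 SD, cutoff fixed separately per campaign, cut at about 7.5% in these data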;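 further: 0% = DMSO wells and 100% = 10 µM SAHA wells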
Wnt act: activates Wnt/beta-catenin signaling in a reporter cell assay; activator, plate reader; activation, % at 9.35 µM; actives 1.2% (n = 300,000); in the data active means activation above about 30%, passing the limit was not always enough; inconclusive means no clear call, values can overlap the other calls;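 further: 0% = neutral control wells and 100% = positive control wells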
MITF act: MITF TRPM1 promoter activation in melanoma cells; actives 0.75% (n = 300,000); activation, % at 12.5 µM; SK-MEL-5 TRPM1-promoter luciferase, 24 h; % of positive control, neutral wells = 0;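 active means mean activation of at least 80% with every replicate also reaching 80%; inconclusive means mean reaches 80% but some replicate falls short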;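 further: 0% = neutral control wells and 100% = parthenolide positive control wells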
esBAF inh: inhibitors of esBAF chromatin remodeling in mouse ES cells. Bmi1-luciferase knock-in reporter, 24 h; 100% = twice the neutral-well signal. reporter increase, % at 12.5 µM. actives 2% (n = 350,000); in the data active means activation above about 40%; inconclusive means no clear call, values can overlap the other calls;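 further: 0% = median of the plate's neutral control wells and 100% = double that signal; a rise in the Bmi1 reporter signal indicates esBAF inhibition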
Starred values were filed as active, the others as inactive; ? = inconclusive; nt = no result given.

SMILES	GAA850 FXN act	Wnt act	MITF act	esBAF inh
Cc1ccc(S(=O)(=O)Nc2ccc3c(c2)C(=O)N([C@H](C)CO)C[C@@H](C)[C@@H](CN(C)S(=O)(=O)c2ccc(F)cc2)O3)cc1	nt	nt	nt	-2
O=C(Nc1ncccc1Cl)c1cc2ccccc2o1	7	46*	51	?
CCOC(=O)c1[nH]c2ccc(F)cc2c1NC(=O)c1ccccc1C(=O)O	3	18	28	54*
C[C@@H]1CCCCO[C@H](CN(C)Cc2ccc3c(c2)OCO3)[C@@H](C)CN([C@@H](C)CO)C(=O)c2cc(NS(=O)(=O)c3ccc(Cl)cc3)ccc2O1	nt	nt	nt	-5
COc1ccc(NC(=S)NC(=O)c2ccc3c(c2)OCCO3)cc1	4	-4	70	54*
O=C(O)c1ccc(N=Nc2c(O)[nH]c3ccc(Br)cc23)cc1	4	19	46	80*
C[C@H](CO)N1C[C@H](C)[C@@H](CN(C)S(=O)(=O)c2ccccc2)OCCCC[C@H](C)Oc2ccc(NS(=O)(=O)c3ccccc3)cc2C1=O	nt	nt	nt	8
O=C(NCC1CC1)c1ccc2c3n(nc2c1)-c1ccccc1CO3	3	46*	44	4
COc1ccc(Cc2nc3ccc(C(=O)N4CCCC4)cc3o2)cc1	6	29	57	71*
O=C(NCC[C@@H]1CC[C@H](NC(=O)C2CCCC2)[C@H](CO)O1)Nc1ccc(Cl)cc1	nt	nt	nt	24
COc1ccc(/C=C/C(=O)Oc2ccc(C=O)cc2OC)cc1	1	-1	nt	nt
O=C(C[C@H]1C=C[C@H](NC(=O)c2ccccc2)[C@H](CO)O1)NCc1ccncn1	nt	nt	nt	-2
COc1cccc(-c2nc(-c3ccc(Br)o3)no2)c1	3	45*	51	nt
CC(=O)c1sc(NC(=O)c2ccccc2F)nc1-c1ccccc1	5	0	88*	nt
O=C(Nc1ccc2c(c1)OCO2)Nc1ccc2c(c1)OCO2	4	30	75	nt
Nc1c(-c2ccccc2)cnn1-c1cccc(C(F)(F)F)c1	5	nt	56	54*
CO[C@H]1CN(C)C(=O)c2ccc(NC(C)=O)cc2OC[C@@H](C)N(C(=O)CN2CCOCC2)C[C@H]1C	nt	nt	nt	0
COc1ccc(-c2noc(-c3ccc(Cl)cc3[N+](=O)[O-])n2)cc1OC	2	21	71	nt
CCn1cnc2cc(NC(=O)c3cccs3)ccc21	5	15	95*	23
COC(=O)c1cc(-c2ccc(C)cc2)n[nH]1	3	?	15	nt
O=C(OCC(=O)C12CC3CC(CC(C3)C1)C2)c1ccc(O)cc1O	3	8	49	51*
COc1ccc(Nc2cc3n(c(=O)n2)CCc2cc(OC)c(OC)cc2-3)cc1	1	0	41	11
Cc1nnc(SCc2ccc3c(c2)OCO3)s1	5	nt	56	51*
O=C(Nc1nc(-c2ccccn2)cs1)C1CC1	2	10	47	46*
CCCN(C)C[C@@H]1Oc2ncc(-c3ccccc3F)cc2C(=O)N([C@H](C)CO)C[C@H]1C	nt	nt	nt	-4
SMILES	GAA850 FXN act	Wnt act	MITF act	esBAF inh
COc1ccc(OC(=O)Nc2ccccc2)cc1	4	nt	?	14
CN1/C(=C\C=C2/C(=O)Oc3ccccc3C2=O)C(C)(C)c2ccccc21	nt	52*	nt	nt
NC(=O)c1ccccc1NC(=O)/C=C/c1cccc(Cl)c1	3	nt	nt	76*
COc1ccc(S(=O)(=O)N2CCN(CC(O)CN3CCOCC3)CC2)cc1 (stereo unspecified)	2	53*	0	-12
COc1ccc(C(CCN2CCOCC2)c2c(O)cc(OC)cc2OC)cc1 (stereo unspecified)	-1	-1	10	-4
CCOC(=O)/C(C#N)=C(C)/C=C1\Sc2ccccc2N1CC	5	17	58	67*
C[C@@H]1CN([C@@H](C)CO)S(=O)(=O)c2ccc(C#Cc3ccccc3F)cc2O[C@@H]1CN(C)CC1CCOCC1	nt	nt	nt	-2
O=C(/C=C/c1ccc2c(c1)OCCCO2)c1ccc2ccccc2c1O	7	6	51	45*
O=C(/C=C/c1ccco1)NCCc1ccccc1	6	55*	63	52*
C[C@@H]1CCCCO[C@H](CN(C)C(=O)CCC(F)(F)F)[C@@H](C)CN([C@@H](C)CO)C(=O)c2cc(N(C)C)ccc2O1	nt	nt	nt	-3
CCOc1ccc(NC(=O)CCCn2c(=S)[nH]c3ccsc3c2=O)cc1	-1	-2	-5	nt
CCS(=O)(=O)c1ccc(C=NNc2nc3ccccc3o2)cc1	3	-3	104*	nt
CCC(C)c1ccc(OCC(=O)Nc2cccc(C(=O)Nc3ccc(C(=O)O)cc3)c2)cc1 (stereo unspecified)	2	20	42	47*

Screens deposited in PubChem BioAssay by several laboratories.
